Among all 48,000 compounds or so, about 13,000 (27%) showed an effect of 50% or more. Some of the results follow.
Each compound was assayed on Wolbachia pipientis (assay: Anti-Wolbachia Cell-Based Screen). Conditions: 5 µM.
Type: functional
Parameters: scale not given: in the data most compounds retested in dose-response had high values

Compound | Percent Effect [%]
CCn1cc(S(=O)(=O)N2CCC(C)Sc3ccccc32)cn1 (configuration not stated) | -6.533
COc1cccc([C@@H]2CN(C3CSCCSC3)C[C@H]2C(=O)O)c1 | -1.681
CN1CCn2c(-c3cnn(C)c3)cnc2C12CCN(CC1CC1)CC2.O=C(O)C(F)(F)F.O=C(O)C(F)(F)F.O=C(O)C(F)(F)F | -10.48
Cc1c(C)n(CC(O)CN2CCOCC2)c2c(Cl)cccc12.Cl (configuration not stated) | 0.7413
Cn1cncc1-c1nnc([C@H]2CCN(Cc3cccnc3)C2)o1 | -10.77
Cc1ccccc1NC(=O)NCC(C)(O)c1cccs1 (configuration not stated) | 117.7
CCc1ccc(C(=O)N2CCN(Cc3ccc(F)cc3)CC2)s1 | -10.91
CC1CN(C(=O)CN(Cc2ccco2)C2CC2)CCO1 (configuration not stated) | -3.205
Cc1ccc(-n2nnnc2SCN2CCCCC2=O)cc1C | -13.91
COCCc1noc(CNC2CCCN(c3cccnn3)C2)n1 (configuration not stated) | 6.075
CC1c2ncc(CN3CCN(C)CC3)n2CCN1Cc1ccc(F)cc1.O=C(O)C(F)(F)F.O=C(O)C(F)(F)F.O=C(O)C(F)(F)F (configuration not stated) | 94.11
CN(CC(=O)N1CC(C)(C)[C@@](C)(O)C1)Cc1ccncc1 | -6.458
NC(=O)C1CCCN(c2ncnc3c2Cc2ccccc2OC3)C1 (configuration not stated) | 10.44
CS(=O)(=O)N1CCCC(c2cncc(Nc3ccccn3)n2)C1 (configuration not stated) | 103.2
CC(OCC1CC1)C(=O)N1CCCN(Cc2nccn2C)CC1 (configuration not stated) | 15.71
COCC(O)CN(C)C(=O)c1cccc(-c2csc(C)n2)c1 (configuration not stated) | -1.754
Cc1ccc(C(=O)Nc2ccc3c(c2)N(C)CCN(C)C3)c(=O)[nH]1 | 112.4
CNC(=O)[C@H]1C[C@@H]2CN(C(=O)c3ccsc3)C[C@@H]2N1S(C)(=O)=O | 104.8
Cc1cnn(CC2CCCN2C(=O)c2cc(O)nc3ccccc23)c1 (configuration not stated) | 145.5
O=C(O)[C@H]1CCCN1CCOc1cccc(Cl)c1 | -3.257
Cc1csc2c(=O)n3c(nc12)CCN(C(=O)c1ccccn1)CC3 | 118.3
CCc1noc(C(C)N2CCC(NS(=O)(=O)c3ccccc3)CC2)n1 (configuration not stated) | -5.336
COc1c(CNCCC(=O)Nc2cccc(C)n2)c(C)nn1C | 6.6

Compound | Percent Effect [%]
COCc1c(C(=O)N2CCCC(N(C)Cc3ccccc3)C2)noc1C (configuration not stated) | 2.95
CC(C)(CN1CCCC1)CN1CCC(Cn2cc(CCO)nn2)CC1 | 39.97
CN1CCC(C(=O)NCCC2CN(c3cnn(C)c(=O)c3)CCO2)CC1 (configuration not stated) | 98.07
CC(C)N1CCc2c(C(=O)N3CCOCC3)nn(C)c2C1.O=C(O)C(F)(F)F | 113.7
Fc1cccc(-c2nnn3c2COC(CNCc2cccs2)C3)c1.O=C(O)C(F)(F)F (configuration not stated) | 3.148
O=C(NCCN1CCOCC1)c1cc2c(s1)CCN2Cc1cccnc1 | -4.667
CN1CCN(C(=O)c2cnsn2)c2cc(F)ccc21 | 151.8
CCc1ccc(C2COCCN2C(=O)Nc2cccc(C(C)=O)c2)o1 (configuration not stated) | -4.107
CN(Cc1ccncc1)C(=O)c1ccc2c(c1O)OC(C)(C)C2 | -3.741
O=C(O)CSc1nnc(-c2cn[nH]c2)n1-c1ccccc1Cl | -15.15
CC(NCc1cnn(C)c1)c1noc(-c2ccc(Cl)cc2)n1 (configuration not stated) | 2.096
CSCCC(C)NC(=O)N1CCSC(C)(C)C1 (configuration not stated) | 17.63
CN(Cc1ccco1)C(=O)CN1CCOC(Cn2cncn2)C1 (configuration not stated) | 96.26
CC(C)N1CCC(Cc2cncc(-c3cccc(C(=O)O)c3)n2)C1 (configuration not stated) | 113.7
CCO[C@H]1CO[C@@]2(CCCN(Cc3scnc3C)C2)C1.O=C(O)C(F)(F)F | 114.2
CC(C)(C)OC(=O)NCCNC(=O)c1cnc(-c2ccccc2)nc1 | -9.911
CC(C)C(C)N(C(=O)Cn1nc2n(c1=O)CCCCC2)C1CC1 (configuration not stated) | 119.1
CCN1CC[C@@]2(C(=O)N3CCOCC3)CCN(S(=O)(=O)CC)CC[C@@H]12.O=C(O)C(F)(F)F | -35.9
Cc1cnn(CCNCc2nc(-c3ccccc3Cl)no2)c1 | -13.51
CCNC(=O)NC(=O)CN(CC(C)O)c1ccccc1 (configuration not stated) | -6.081
COCC1CN(Cc2cc(C)on2)Cc2cn(CC3CC3)nc21 (configuration not stated) | -5.451
Cc1nc(CN(C)C2CCN(Cc3ccc(C(N)=O)cc3)C2)no1 (configuration not stated) | 137.1
O=C1CC[C@H]2CN(Cc3ccc(Cl)s3)CC[C@H]2N1CCc1c[nH]cn1 | -29.01

Compound | Percent Effect [%]
COCCOCC(=O)N1CCC(O)(c2ccc3nc(C)ccc3c2)CC1 | 1.515
Cc1nn(C)c(N(C)C)c1CNCc1cccnc1 | 7.028
Cc1c(C)c(C)c2[nH]c(-c3cn(C4CCNCC4)nn3)nc2c1C | 5.399
COc1cc(C(=O)O)ccc1OCC(=O)NC(C)c1ccc(F)cc1 (configuration not stated) | 2.572
CS(=O)(=O)CCC(=O)Nc1ccsc1 | -22.38
Cc1ccccc1N1CCN(C(=O)c2cnc(C3CC3)nc2)C(C)C1 (configuration not stated) | -6.259
COC(=O)c1cccc(CNC(=O)CC(F)(F)F)c1 | -8.665
C[C@@H]1C(=O)NC[C@H]2CN(Cc3ccc4c(c3)OCO4)C[C@H]21.O=C(O)C(F)(F)F | 109.9
CC(=O)NCc1cccc(-n2ccnc2-c2cccc(C(=O)O)c2)c1 | -20.57
Cc1cc(Oc2ccccc2)nc(C2CCN(CCO)CC2)n1 | 153.9
COCC(=O)NC(Cc1cc(N(C)C)nc(C2CC2)n1)c1ccccc1 (configuration not stated) | 113.9
COCc1nc(N(C)C)ncc1C(=O)Nc1ccn(C)n1 | 4.031
CCn1cc(C(=O)N2CCCC(c3[nH]ncc3S(C)(=O)=O)C2)cn1 (configuration not stated) | -1.066
CN(C)C(=O)CN1CCN(C(=O)C2CSc3ccccc3O2)CC1 (configuration not stated) | -6.188
O=C(NCCO)C1(Cc2cc(-c3ccc(F)cc3F)no2)CCOCC1 | -8.546
Cc1cc(N2CCC3(CCCN(CCO)C3=O)C2)nc2ccccc12 (configuration not stated) | 93.99
CCOc1ncccc1C(=O)N1CCCCC1c1nccs1 (configuration not stated) | 4.622
Cc1ncnc2c1CCN(C(=O)c1ccncc1F)CC2.O=C(O)C(F)(F)F | -20.75
CC(C)CN1CC(O)CN(S(=O)(=O)c2ccc(F)cc2)CC1=O (configuration not stated) | 103.6
Cc1cc(NC(N)=O)ccc1OCC(F)(F)F | 6.991
c1ccc(-c2cc(CN3CCC(c4ccn[nH]4)CC3)on2)cc1 | -18.74
Fc1ccc(CC2CCN(Cc3nccs3)CC2)cc1 | 16.43
Cc1ccc(C(=O)N2CCCCC2c2[nH]ncc2S(C)(=O)=O)s1 (configuration not stated) | 77.94

Compound | Percent Effect [%]
CC(C)CC(N)C1=N/C(=C2\N=CN=N2)NO1 (configuration not stated) | -1.816
O=C(NC1CC1)[C@H]1CC[C@@H]2[C@@H](CCN2c2ncc(F)cn2)O1.O=C(O)C(F)(F)F | -10.92
CC(=O)N1CC(c2ncn(C(C)C)n2)c2cc(C(=O)NC(C)C)ccc21 (configuration not stated) | -2.765
CN(C)C(=O)[C@H]1C[C@@H]2CCN(C3CCOCC3)C[C@H]2O1 | -14.13
CCC(C)CS(=O)(=O)NCCc1csc(N2CCCC2)n1 (configuration not stated) | -21.99
COc1ccc(-c2nnc(CN3CCNC(=O)C3)o2)cc1 | -34.6
CC(C)Cc1cc(NC(=O)c2ccc3[nH]nnc3c2)n(C)n1 | -17.03
CN(C)c1ncc(-c2ccc(C(N)=O)cc2)c(C2CCNC2)n1.Cl (configuration not stated) | 101.4
CC(C)OCCOCc1cccc(NC(=O)NCc2ccccn2)c1 | 14.04
CCS(=O)(=O)N1CCO[C@H]2[C@H](OCC3CCCC3)CC[C@@H]21 | -19.91
CCc1nnc(N2C[C@@H](CN(C)CCO)[C@@H](CO)C2)s1 | -3.241
CC(=O)N1CCN(C[C@H]2CC[C@@H](Cc3ccc4c(c3)OCO4)O2)CC1 | 6.248
O=C1CO[C@H]2CN(Cc3ccc4c(c3)OCO4)C[C@H]2N1 | -13.01
Cn1ncc(C(=O)O)c1C(=O)Nc1nc2ccc(Br)cc2s1 | 84.26
CN1[C@H]2CC[C@@H]1CN(C(=O)c1nnc3n1CCCCC3)CC2 | -0.7264
CC(C(=O)N1CCCCCC1)N1CCN(Cc2nccn2C)CC1 (configuration not stated) | 103.6
COCCN1CCN(Cc2cccc(OCC(N)=O)c2)CC1C (configuration not stated) | -2.971
NC(=O)COc1cccc(C(=O)N2CCCC(n3ccnc3)C2)c1 (configuration not stated) | 2.122
CN(C)C(=O)Cc1ccc(NC(=O)c2cn(C)nn2)cc1 | -4.709
COc1ccc(NC(=O)c2ccoc2C)c(N2CCN(C(C)=O)CC2)n1 | 0.9885
Cc1ccc2nc(CN3CCC(O)(CN4CCCC4)CC3)cc(O)c2c1 | 3.677
Cc1nc(N(C)C2CCCCC2)ncc1C(C)NC(=O)c1cscn1 (configuration not stated) | -3.92
Cc1oc(C(C)C)cc1C(=O)N1C[C@H]2CC[C@@H]1CN(c1ncccn1)C2 | 6.387
